Test results from article PMC4336329 (PLoS ONE, 2015).
The campaign covered roughly 310,000 compounds. About 2,200 (0.71%) showed an effect of 50% or more. The effect is printed as a negative number. The list comes from a sample in which strong results are over-represented; it also holds similar structures and randomly drawn compounds.

These molecules were tested against human ether-à-go-go-related gene (hERG) potassium channel (human, UniProt Q12809) (assay: primary screen, population patch clamp on CHO cells stably expressing hERG; higher = less effect of the substance).
Sequence of human ether-à-go-go-related gene (hERG) potassium channel (Q12809 whole entry, looked up): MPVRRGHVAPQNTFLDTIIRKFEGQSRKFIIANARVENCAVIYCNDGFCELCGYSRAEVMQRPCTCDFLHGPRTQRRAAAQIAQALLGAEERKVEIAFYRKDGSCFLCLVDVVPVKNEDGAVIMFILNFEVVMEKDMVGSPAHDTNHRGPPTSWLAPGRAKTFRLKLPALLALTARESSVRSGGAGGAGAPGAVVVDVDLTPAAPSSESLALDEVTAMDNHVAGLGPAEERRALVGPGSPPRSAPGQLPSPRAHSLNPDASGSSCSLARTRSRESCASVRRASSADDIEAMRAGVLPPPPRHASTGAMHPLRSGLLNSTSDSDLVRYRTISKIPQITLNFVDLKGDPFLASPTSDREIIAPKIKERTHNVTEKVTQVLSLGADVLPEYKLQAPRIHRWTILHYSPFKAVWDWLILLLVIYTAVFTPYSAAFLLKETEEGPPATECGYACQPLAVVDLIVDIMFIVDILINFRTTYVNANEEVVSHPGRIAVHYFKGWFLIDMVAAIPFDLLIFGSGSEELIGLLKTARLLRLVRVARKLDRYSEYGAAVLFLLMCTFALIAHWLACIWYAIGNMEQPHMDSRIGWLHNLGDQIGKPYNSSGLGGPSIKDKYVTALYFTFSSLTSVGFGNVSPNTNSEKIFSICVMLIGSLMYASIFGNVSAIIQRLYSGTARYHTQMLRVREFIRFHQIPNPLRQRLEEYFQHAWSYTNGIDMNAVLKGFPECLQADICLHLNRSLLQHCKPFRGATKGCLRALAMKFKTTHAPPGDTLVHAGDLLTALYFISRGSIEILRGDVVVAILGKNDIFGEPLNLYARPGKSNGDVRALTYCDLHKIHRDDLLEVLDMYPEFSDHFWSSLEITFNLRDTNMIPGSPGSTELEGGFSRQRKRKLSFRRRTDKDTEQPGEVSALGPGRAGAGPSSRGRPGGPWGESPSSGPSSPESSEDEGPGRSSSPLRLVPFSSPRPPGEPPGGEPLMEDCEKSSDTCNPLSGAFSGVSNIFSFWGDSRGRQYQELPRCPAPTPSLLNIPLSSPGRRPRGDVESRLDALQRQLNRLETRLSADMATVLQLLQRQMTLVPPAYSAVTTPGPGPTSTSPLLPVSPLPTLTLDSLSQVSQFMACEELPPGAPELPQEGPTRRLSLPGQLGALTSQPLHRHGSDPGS

| SMILES | hERG current change (%, negative = inhibition) at 1uM [%] |
| --- | --- |
| Cc1ccc(S(=O)(=O)NC(=O)NCc2ccc(Cl)cc2)cc1 | 10.1 |
| Nc1c(Sc2ccccc2)c(=O)[nH]c(=O)n1Cc1ccccc1 | -13.3 |
| CCOC(=O)C1CCN(Cc2cn[nH]c2-c2ccc(C)cc2)CC1 | -23.6 |
| COc1ccc(CN2CCC(CO)(Cc3ccccc3)CC2)cc1Cn1cccn1 | -55.9 |
| O=C(Nc1cccc(NC(=O)c2ccc(Cl)cc2)n1)c1ccc(Cl)cc1 | 14.3 |
| O=C(Oc1cccc2cccnc12)c1cccc(N2C(=O)C3C4CCC(C4)C3C2=O)c1 (centres unmarked) | 3.55 |
| Cc1cc(C)c2nc(N3CCC(C(=O)NCc4ccccn4)CC3)sc2c1 | 9.75 |
| Cc1ccc(Cn2c(SCCN3CCCCC3)nc3c2c(=O)[nH]c(=O)n3C)cc1 | -77.5 |
| Cc1nn(C/C(C#N)=N\O)c(C)[n+]1N.[Cl-] | 11.8 |
| Cc1ccc2oc(=O)cc(CN3CCN(Cc4ccccc4)CC3)c2c1 | -18.6 |
| O=[N+]([O-])/C=C/c1c(OCc2ccccc2)ccc2ccccc12 | -3.83 |
| COc1ccc(C2C(C(=O)N3CCN(c4ccccn4)CC3)CCC(=O)N2c2ccc(OC)cc2)cc1 (centres unmarked) | -0.548 |
| O=C(c1ccco1)N1CCN(Cc2nnc(-c3cccc(Cl)c3)o2)CC1 | -13.8 |
| CCc1nnc(NC(=O)C2CCC2)s1 | 3.46 |
| CCCCCCn1cc(C(=O)O)c(=O)c2cc(F)c(N3CCCCC3)cc21 | 14 |
| COC(=O)c1ccccc1NC(=O)CN1CCOCC1 | 5.34 |
| O=S(=O)(c1ccc(Cl)cc1)N1CCN(C2CCN(Cc3ccccc3)CC2)CC1 | -59 |
| Cc1ccc(S(=O)(=O)NCCC(=O)N2CCCCCCC2)cc1 | 22.3 |
| Cc1cccn2c(=O)c3cc(C#N)c(=NC(=O)c4ccncc4)n(CCCOC(C)C)c3nc12 | -89.7 |
| COc1cccc(NC(=O)c2cc(-c3cccnc3)nc3c(Cl)cccc23)c1 | 7.59 |
| CCn1c(SCC(=O)NCc2ccc3c(c2)OCO3)nnc1-c1c[nH]c2ccccc12 | 14.9 |
| CC1(C)C(=O)OC(c2c3ccccc3cc3ccccc23)C(C)(C)C1=O (centres unmarked) | 0.485 |

| SMILES | hERG current change (%, negative = inhibition) at 1uM [%] |
| --- | --- |
| Cl.O=[N+]([O-])c1ccc(OCC(O)CNC2CCCC2)cc1 (centres unmarked) | -30.3 |
| OC(COc1cccc2ccccc12)CN1CCCC1 (centres unmarked) | -1.17 |
| Cc1cc(C)nc(N2CCC(C(=O)NCc3ccco3)CC2)n1 | 1.22 |
| CC[n+]1c(/C=C/Nc2ccccc2)oc2ccccc21.[I-] | -64.9 |
| Br.O=C(CN1CCCCC1CO)c1ccc(OC(F)F)cc1 (centres unmarked) | -21.3 |
| Cc1cccc(OCC(=O)N2CCN(C(=O)c3ccc([N+](=O)[O-])cc3)CC2)c1 | -38.8 |
| Cc1[nH]n(-c2ccc([N+](=O)[O-])cc2)c(=O)c1C=NCC1CCCO1 (centres unmarked) | 7.67 |
| Cc1cc(C)c2c(CN3CCN(C/C=C/c4ccccc4)CC3)cc(=O)oc2c1 | -41.5 |
| CCN(C(=O)COC(=O)CNC(=O)c1ccc(F)cc1)C1CCS(=O)(=O)C1 (centres unmarked) | 9.62 |
| Cc1cc(NC(=O)CCC(=O)NNC(=O)c2ccc(C(C)(C)C)cc2)no1 | 6.49 |
| Cc1cc(S(=O)(=O)N2CCN(c3c(C)cccc3C)CC2)ccc1F | -0.574 |
| CCCCN(CCCC)CC(O)COc1ccccc1Br.Cl (centres unmarked) | 1.61 |
| CCn1nc(NC(=O)COC)c2cc3cc(C)ccc3nc21 | 9.09 |
| Cc1cccc(CSc2nnc(-c3ccccn3)n2N)c1 | 9.76 |
| CC(=O)c1ccc(S(=O)(=O)N2CCCC(N(C)CCc3ccccc3)C2)cc1 (centres unmarked) | -78.7 |
| CCOc1ccccc1-n1c(SCC(=O)Nc2nccs2)nnc1-c1ccoc1C | 11.5 |
| O=C(CSc1cccc2cccc(Cl)c12)NC1=NCCS1 | 2.37 |
| Cc1cccc2c1-c1sc(C(=O)NCCCN3CCC(C)CC3)cc1CO2 | -5.27 |
| Cc1ccccc1N1C(=O)c2ccccc2NC1c1ccncc1 (centres unmarked) | 13 |
| CCO[C@@H]1OC(C(=O)N2CCN(Cc3ccc4c(c3)OCO4)CC2)=C[C@H](c2ccc(C(F)(F)F)cc2)[C@H]1CCCO | 3.44 |
| Cc1cccn2c(=O)c3cc(C(=O)NCC4CCCO4)c(=N)n(CC4CCCO4)c3nc12 (centres unmarked) | -84.8 |
| COC(=O)C1CCN(Cc2cc(=O)oc3cc(OC)ccc23)CC1 | -1.21 |

| SMILES | hERG current change (%, negative = inhibition) at 1uM [%] |
| --- | --- |
| O=C(Nc1ccc2oc(=O)ccc2c1)c1cccnc1Cl | -2.76 |
| Cc1cc(N2CCN(C(=O)c3ccco3)CC2)nc(-c2ccccc2)n1 | -22.6 |
| COc1ccc(CCN(C(=O)c2ccc(F)cc2)C2=CC3CCC(C2)N3C)cc1OC.Cl (centres unmarked) | -22.6 |
| O=C(O)c1ccc(S(=O)(=O)c2ccc3c(c2)C(=O)N(NC(=O)c2ccncc2)C3=O)cc1 | 5.01 |
| Cl.N=c1n(Cc2ccc(Cl)cc2)c2ccccc2n1CC(O)COc1ccccc1 (centres unmarked) | -17.1 |
| CC(C)(C)C(=O)Cn1c(NCCCl)nc2ccccc21.Cl | 13.8 |
| O=[N+]([O-])c1ccccc1/C=C\C=N\N1CCN(c2ccccc2)CC1 | -7.95 |
| CCOc1ccc(CCNC(=O)c2cc(C)nc3ccccc23)cc1OCC | -10.6 |
| CC(=O)c1cccc(CN2CCCCC2C(=O)Nc2ccc(Oc3ccccc3)nc2)c1 (centres unmarked) | 0.714 |
| Cc1ccc(C(=O)N/C(=C\c2ccc(-c3ccccc3[N+](=O)[O-])o2)C(=O)NCCCN2CCOCC2)cc1 | -11.2 |
| CCOC(=O)C1(CCOc2ccccc2)CCN(Cc2cccs2)CC1 | -32.6 |
| O=C(NCCO)/C(=C/c1cccc([N+](=O)[O-])c1)NC(=O)c1ccco1 | 9.43 |
| COc1ccc(C(=O)N2CCN(C(C)=O)CC2)cc1S(=O)(=O)N1CCOCC1 | 14.4 |
| CC(C)n1cnc2c(N(C)c3ccccc3)nc(N(CCN(C)C)Cc3ccccc3)nc21 | -58.5 |
| Cc1cc(N2CCN(Cc3nc(-c4ccc(F)cc4)oc3C)CC2)cc(C)n1 | -27.2 |
| COc1cc(C(CCN2CCCC2)c2c(OC)cc(OC)c3c(C)cc(=O)oc23)cc(OC)c1OC (centres unmarked) | -69 |
| O=C(NCCCN1CCCC1=O)c1ccc(Cl)c(S(=O)(=O)N2CCCCC2)c1 | 9.57 |
| CCCNc1nc(C)cc(-c2cc(C(=O)NCc3ccccc3)on2)n1 | 12 |
| O=C(OCc1ccc([N+](=O)[O-])cc1)C1CC(=O)N(c2ccccc2)C1 (centres unmarked) | -36 |
| Cc1cccc(NC(=O)CN2CCN(C(=O)C3CCCO3)CC2)c1C (centres unmarked) | 5.32 |
| COC(=O)c1ccccc1Nc1ccnc(Cl)n1 | -6.9 |
| CCOC(=O)C1=C(OCc2ccc(Cl)cc2)C2C=C(C)C=CC2N=C1 (centres unmarked) | -18.1 |

| SMILES | hERG current change (%, negative = inhibition) at 1uM [%] |
| --- | --- |
| C/C(N)=C(\C#N)C(=O)NCc1ccccn1 | 10.9 |
| O=C(O)C(=O)O.O=[N+]([O-])c1ccc(OCCN2CCCCCC2)cc1 | -74.5 |
| Cc1ccc(CSc2nnc3ccc(-c4ccncc4)nn23)cc1 | -3.17 |
| CCC(=O)OCC(=O)Nc1ccc([N+](=O)[O-])cc1OC | 9.97 |
| CCOc1ccccc1CN1CCC(CO)(CCOc2ccccc2)CC1 | -66.8 |
| CCOCCCNC(=O)CN1CCN(Cc2ccccc2C)C1=O | 4.41 |
| Cc1ccc(-c2nn(-c3ccccc3)cc2C(=O)NCC2CCCO2)cc1 (centres unmarked) | 1.49 |
| Cn1c(CSCc2ccccc2Cl)nnc1SCC(=O)Nc1nccs1 | 2.67 |
| c1coc(CNc2c3c(nc4ccccc24)CCC3)c1 | -82 |
| CCOC(=O)C1CCN(C2CCN(C(=O)c3oc4c(C)c(C)ccc4c3C)CC2)CC1 | -15.6 |
| CCOc1ccccc1CN1CCN(C/C=C/c2ccc(OC)cc2)CC1CCO (centres unmarked) | -13.6 |
| N#Cc1cccnc1N1CCN(C(=O)c2cccs2)CC1 | 7.29 |
| Cc1cc([N+](=O)[O-])ccc1NCc1cccc([N+](=O)[O-])c1 | -56.6 |
| Cc1nnc(SCc2ccc(C(=O)c3ccc(Cl)cc3)o2)n1-c1ccccc1 | -14.1 |
| CCOC(=O)c1cnc2c(C(=O)OC)cccc2c1NCc1cccnc1 | -55.5 |
| COc1cc(OC)c(CN2CCC(CO)(CCOc3ccccc3)CC2)c(OC)c1 | -87.7 |
| COc1ccc(CCC(=O)N2CCN(c3ccccc3)CC2)cc1OC | 13.5 |
| O=C(Nc1ccnn1C1CCN(C2CCC2)CC1)c1ccccc1Cl | -28.4 |
| Cl.O=C(O)CN1C2=NCCCN2c2ccccc21 | 15.8 |
| CCCc1cc(=O)oc2cc(C)cc(OCC(=O)NCc3ccncc3)c12 | -48 |
